ARNT-TACC3 inh: ARNT/TACC3 interaction disruption. Q9Y6A5. AlphaScreen His-ARNT PAS-B/GST-TACC3 binding, luminescence; TACC3 fragment carries E629A point mutation. inhibition, % at 9.99 µM. hit rate 0.66% among 390,000;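 active = mean inhibition of replicates at least 50% and at least half of replicates each reaching 50%; inconclusive = half or more replicates reach 50% but mean below 50%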;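 note: 0% = complete ARNT plus TACC3 wells and 100% = ARNT alone without TACC3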
ALR H2O2 inh: human ALR oxidase inhibition via reduced H2O2; purified ALR, DTT oxidation, H2O2 HRP-luminol luminescence; hit rate 3.8% among 290,000; inhibition, % (test concentration not listed); P55789;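 active = mean replicate inhibition above about 79%, with every replicate also reaching it, limit read from the data; inconclusive = only one of the two criteria met; inactive = mean below limit and not every replicate reaching it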
Target sequence (P55789 whole entry, looked up): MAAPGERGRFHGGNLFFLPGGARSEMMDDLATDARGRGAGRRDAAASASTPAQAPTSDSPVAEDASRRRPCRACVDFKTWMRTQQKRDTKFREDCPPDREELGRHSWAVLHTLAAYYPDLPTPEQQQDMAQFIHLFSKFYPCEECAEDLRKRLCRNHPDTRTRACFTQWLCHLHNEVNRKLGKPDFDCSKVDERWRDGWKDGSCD
NRP1-CendR mod: modulators of CendR peptide binding to human neuropilin-1. FAM-RPARPAR peptide binding to NRP-1, fluorescence polarization. inhibition, % at 25 µM. hit rate 0.85% among 360,000. O14786;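 active = inhibition or corrected inhibition above about 18%, plus a signal ratio from 0.5 to 1.5, limit read from the data, passing the limit was not always enough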
PDI turbidity: PDI (human) enzyme inhibition; PDI insulin aggregation turbidity, A650, 90 min; inhibition, % at 10 µM; hit rate 0.052% among 350,000;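 active = mean inhibition across replicates of 30% or more, whatever share of single replicates reach that level; inconclusive = mean inhibition below 30% while every single replicate reaches 30%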
PglD inh: inhibitors of Campylobacter jejuni PglD acetyltransferase. inhibition, % at 12.5 µM. AID 602405. purified PglD enzyme, DTNB colorimetric CoA detection. hit rate 0.098% among 360,000; in the data active = inhibition above about 16%, passing the limit was not always enough; inconclusive = no clear call, values can overlap the other calls
ERp5 block: inhibitors of human ERp5. Q15084. ERp5 insulin aggregation, absorbance 650 nm, 90 min. inhibition, % at 9.99 µM. hit rate 0.05% among 350,000;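 active = mean replicate inhibition above about 25%, with every replicate also reaching it, limit read from the data, passing the limit was not always enough; inconclusive = only one of those two criteria met; inactive = neither criterion met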
Target sequence (Q15084 whole entry, looked up): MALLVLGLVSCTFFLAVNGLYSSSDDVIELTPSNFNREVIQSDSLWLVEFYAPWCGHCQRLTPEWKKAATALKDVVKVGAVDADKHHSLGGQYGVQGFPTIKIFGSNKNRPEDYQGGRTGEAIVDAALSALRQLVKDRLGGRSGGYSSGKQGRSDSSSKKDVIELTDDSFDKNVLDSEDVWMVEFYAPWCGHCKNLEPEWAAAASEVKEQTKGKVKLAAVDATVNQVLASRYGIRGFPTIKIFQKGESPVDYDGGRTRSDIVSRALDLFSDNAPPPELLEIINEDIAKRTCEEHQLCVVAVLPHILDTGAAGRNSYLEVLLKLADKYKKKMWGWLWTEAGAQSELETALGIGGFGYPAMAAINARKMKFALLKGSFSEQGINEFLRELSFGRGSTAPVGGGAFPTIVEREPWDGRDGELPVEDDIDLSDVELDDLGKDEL
The depositor's hits bear a star; ? = inconclusive; . = no result given. This excerpt belongs to a sample that is enriched for hits.

SMILES	ARNT-TACC3 inh	ALR H2O2 inh	NRP1-CendR mod	PDI turbidity	PglD inh	ERp5 block
O=C(CSCc1nc2ccccc2[nH]1)Nc1ccc(Oc2ccccc2)cc1	0.7	-8.0	-1.8	-3.5	.	.
CO[C@@H]1CN(C)C(=O)c2ccc(NC(=O)c3ccc4c(c3)OCO4)cc2OC[C@H](C)N(CCC(F)(F)F)C[C@@H]1C	0.5	.	.	.	-2.9	1.0
Cc1nc(-c2ccc(S(=O)(=O)N3CCOCC3)cc2)cs1	-2.8	93.4*	12.0	-4.0	-3.1	-1.6
Cc1ccccc1OCC(=O)Nc1ccc(S(=O)(=O)Nc2ccccn2)cc1	-6.4	98.5*	-4.8	12.0	-0.2	.
O=C(CNCc1ccco1)Nc1ccc(N2CCCCCC2)cc1	.	98.9*	-1.7	9.6	.	0.8
CCOC(=O)CC(=O)CSc1nc2c(sc(=S)n2-c2ccc(C)c(C)c2)c(=O)[nH]1	-0.6	.	-0.8	-1.6	0.6	-1.8
CCOC(=O)Cc1csc(NC(=O)CSc2nnc(-c3ccncc3)n2Cc2ccco2)n1	-3.1	97.4*	-5.8	-2.0	1.7	.
C[C@@H]1CN([C@H](C)CO)C(=O)Cc2cc(NC(=O)NC3CCCCC3)ccc2O[C@H]1CN(C)Cc1ccc2c(c1)OCO2	-8.6	.	.	.	2.1	-3.4
Cc1cc(C(=O)c2cccs2)c(N)s1	-1.5	99.4*	-101.0	-5.8	-4.7	-0.8
O=C(O)c1ccc(NC2=C/C(=N/S(=O)(=O)c3ccccc3)c3ccccc3C2=O)cc1	33.6	.	36.6*	1.8	.	-9.3
COc1ccc2[nH]cc(CCNC(=S)NC3CCCC3)c2c1	14.3	33.5	12.3	9.2	.	0.3
C[C@@H]1CN([C@H](C)CO)C(=O)c2cc(NC(=O)CCCN(C)C)ccc2O[C@@H](C)CCCCO[C@@H]1CN(C)CC1CCCCC1	2.8	.	.	.	-1.7	0.8
COc1ccc2c(c1)c1nc3ccccc3nc1n2Cc1ccc(OC(C)C)c(OC)c1	-1.7	-2.3	-9.4	-21.5	1.8	.
CC1CN(S(=O)(=O)c2cccc(-c3csc(-c4ccccc4)n3)c2)CC(C)O1 (centres undefined)	-5.0	98.1*	15.1	0.6	-5.9	.
O=C(CCN1CCN(c2ccccn2)CC1)Nc1ccc(F)cc1	-4.3	2.6	-0.3	-0.5	-7.4	.
CC(=O)c1ccc(NC(=O)N2CCN(c3ccc(C)cc3)C(C)C2)cc1 (centres undefined)	3.7	95.7*	4.9	0.0	.	-1.6
Oc1oc(-c2ccco2)nc1C=Nc1cccc(Cl)c1	14.3	96.0*	-22.1	28.4	0.8	.
C[C@H]1CN([C@@H](C)CO)C(=O)Cc2cc(NC(=O)CCCCCC(=O)Nc3ccccc3N)ccc2O[C@@H]1CN(C)S(=O)(=O)c1ccc(F)cc1	.	.	.	.	-3.7	4.0
CCCNC(=O)C[C@@H]1CC[C@H]2[C@@H](COC[C@H](O)CN2C(=O)Nc2ccc3c(c2)OCO3)O1	0.8	.	.	.	3.5	5.3
Cc1ccc(NC(=O)CSCc2cc(=O)n3nc(C4CC4)sc3n2)cc1	1.7	98.9*	6.3	-5.1	-2.2	2.3
N#Cc1ccc(CSc2ccc(S(=O)(=O)N3CCCC3)cn2)cc1	-7.6	92.6*	-5.6	2.5	-0.6	-2.9
CC(=O)OCC1OC(OCc2cn(C[C@H]3CC[C@@H]([C@@H]4CC[C@H](Cn5cc(COC6OC(COC(C)=O)C(OC(C)=O)C(OC(C)=O)C6OC(C)=O)nn5)O4)O3)nn2)C(OC(C)=O)C(OC(C)=O)C1OC(C)=O (some centres undefined)	-2.2	-8.3	4.6	-2.7	-1.4	2.3
CN(C)c1ccc(NS(=O)(=O)c2cc3c4c(c2)CC(=O)N4CCC3)cc1	0.9	99.3*	2.3	5.1	3.0	3.1
CC(C)Nc1nc(-c2ccccn2)nc(-c2ccccc2)c1C#N	.	-0.4	1.6	-11.6	.	-1.6
COc1ccc(-c2nc(CS(=O)(=O)CC(=O)NCCc3ccc(C)cc3)c(C)o2)cc1	2.2	-20.7	-3.7	-1.4	8.7	-8.2
SMILES	ARNT-TACC3 inh	ALR H2O2 inh	NRP1-CendR mod	PDI turbidity	PglD inh	ERp5 block
COc1cccc(/C=N/NC(=O)C[n+]2ccccc2)c1O	67.3*	56.8	10.1	1.8	.	.
COc1cccc(CNc2nc3cc(-c4cscc4C)sc3c(=O)n2C)c1	.	.	0.3	-3.9	-0.9	1.5
O=C(COC(=O)c1ccco1)Nc1nnc(-c2ccccc2)o1	59.8*	41.3	-5.1	11.3	.	-12.6
CCNC(=O)C[C@@H]1CC[C@@H]2[C@H](COC[C@@H](O)CN2C(=O)Nc2ccc(C(F)(F)F)cc2)O1	-5.0	.	.	.	-0.5	-3.0
C=CCOc1c(Br)cc(CNn2cn[nH]c2=S)cc1OC	-1.9	92.4*	-0.9	-2.1	0.9	-2.7
O=C(CC1NC(=O)NC1=O)Nc1ccccc1 (centres undefined)	7.4	-22.7	26.9*	0.1	.	.
C=CCn1c(-c2sccc2C)n[nH]c1=S	-2.5	94.8*	13.2	-3.7	.	5.3
O=C(Nc1cccc(S(=O)(=O)N2CCCCC2)c1)c1ccccc1NS(=O)(=O)c1ccc(F)cc1	-1.3	-2.4	-1.7	-1.1	.	-0.8
N#C/C(=C\c1ccc(N2CCOCC2)o1)c1ccccc1	-4.2	.	-231.1	-1.4	-3.5	-0.5
Clc1ncnc2scc(-c3ccccc3)c12	-11.0	-3.9	-7.4	12.8	-2.6	.
CCOc1ccc(NC(N)=O)cc1	0.6	-2.9	11.3	-2.4	4.6	6.1
CC(=O)Nc1ccc(NC(=O)CC2Nc3cccc4cccc(c34)NC2=O)cc1 (centres undefined)	8.6	85.7*	8.7	1.5	.	.
CCOP(=O)(OCC)C(C#N)=C1SCN(c2ccccc2)CS1	5.4	99.0*	0.3	-10.6	3.6	.
CCOC(=O)/C(C#N)=C/Nc1ccccc1OC	-3.0	0.0	6.2	1.7	0.3	.
COc1cccc(NC(=O)CSC2=C(C#N)C(c3ccco3)C3=C(CCCC3=O)N2)c1 (centres undefined)	.	59.3	-5.8	4.5	-2.0	.
Cc1onc(-c2ccccc2Cl)c1C(=O)Nc1sc2c(c1C#N)CCC2	-0.6	15.5	4.9	21.0	1.1	3.0
Cc1noc(C)c1S(=O)(=O)Nc1ccc2c(c1)C(=O)N([C@@H](C)CO)C[C@H](C)[C@H](CN(C)Cc1ccc(C(F)(F)F)cc1)O2	6.8	.	.	.	-1.3	-5.5
CCC(=O)N(C)C[C@H]1Oc2cc(-c3ccccc3)ccc2S(=O)(=O)N([C@H](C)CO)C[C@H]1C	-6.0	.	.	.	0.2	0.0
COc1cccc(C2C(C(=O)Nc3ccccc3)=C(C)N=c3s/c(=C/c4ccc(OCC(=O)O)cc4)c(=O)n32)c1 (centres undefined)	21.9	96.6*	-17.0	8.8	.	.
COCC#Cc1ccc(CC[C@H]2O[C@H]3CC[C@H](CO)O[C@H]3C[C@H]2NC(=O)Nc2c(C)noc2C)cc1	.	.	.	.	.	6.5
C/C(CC(=O)Nc1ccc(N(C)C)cc1)=N\NC(=O)c1ccccn1	51.7*	96.1*	-0.1	-3.8	2.7	.
COc1ccc(C(=O)n2cc(C(=O)c3cc(C)ccc3O)cn2)cc1	-0.2	97.7*	0.4	1.2	-0.3	.
CCC(C)C1=CC(=Nc2c(C)n(C)n(-c3ccccc3)c2=O)C=C(C(C)CC)C1=O (centres undefined)	-6.1	1.6	5.1	1.6	.	8.0
CCc1ccc(-c2nc(CS(=O)CC(=O)NCc3ccco3)c(C)o2)cc1 (centres undefined)	3.6	98.6*	-6.1	-0.1	1.4	5.2
Cc1cc(SCC(=O)N/N=C/c2ccc(O)c(O)c2O)c(C)cc1Br	-3.1	95.2*	12.1	-1.6	-3.1	.
CCN(C[C@H]1N[C@@](Cc2ccccc2)(C(=O)OC)[C@H]2C(=O)N(Cc3ccccc3)C(=O)[C@@H]12)S(=O)(=O)c1ccc(OC)cc1	-2.6	.	26.1*	13.6	-2.8	2.3
Cn1ccnc1SCC(=O)NC1CCCC1	21.1	.	1.6	11.2	-2.8	2.8

High-throughput results as filed in PubChem.
